Experimental findings from PubChem BioAssay (NCI) are described below.

About 79,000 compounds went through this panel and 15% of them were active in at least one assay; those are over-represented in the sample as a whole. A number with no mark means an inactive call. Calls of active or inactive are those of the source. No stated cut-off is given here; in the data, active means growth inhibition above about 70%; inactive means the rest.

Assay [1] is described as follows: NCI Yeast Anticancer Drug Screen. Data for the rad50 strain (AID 155).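 Further: 0% = growth of vehicle-only cultures of the same strain.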 Conditions: S. cerevisiae rad50 strain growth inhibition, stronger effect = higher value. In short, it runs like this:
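Inhibition values express reduced yeast growth in compound-treated cultures relative to vehicle-treated controls.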

Assay [2] can be described thus: NCI Yeast Anticancer Drug Screen. Data for the mec2-1 strain (AID 157). Conditions: S. cerevisiae mec2-1 strain, stronger effect = higher value. In short, it runs like this:
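Compounds were applied to mec2-1 yeast cells. Their growth was then compared with that of vehicle-treated cultures to give growth inhibition.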

Assay [3] in a line: NCI Yeast Anticancer Drug Screen. Data for the sgs1 mgt1 strain (AID 161).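 Further: 0% = growth of cultures given vehicle only.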 The note with it: S. cerevisiae sgs1 mgt1 strain, stronger effect = higher value. The method, boiled down:
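Growth of a repair-deficient yeast mutant was monitored after compound treatment and expressed as inhibition relative to vehicle-treated cultures.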

Assay [4] can be described thus: NCI Yeast Anticancer Drug Screen. Data for the cln2 rad14 strain (AID 165).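 Further: 0% = growth equal to vehicle treated cultures.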 The note with it: S. cerevisiae cln2 rad14 strain, stronger effect = higher value. The method, boiled down: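 Strain: cln2 rad14 yeast, altered in cell cycle control and DNA damage repair. Read-out: growth inhibition vs vehicle.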
Assay [5] can be described thus: NCI Yeast Anticancer Drug Screen. Data for the bub3 strain (AID 167). Conditions: S. cerevisiae bub3 mutant strain, stronger effect = higher value. In short, it runs like this: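 Steps: expose the mutant yeast strain to compound; grow alongside vehicle-treated cultures; measure growth; express inhibition against the vehicle cultures.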
A short description of assay [6]: NCI Yeast Anticancer Drug Screen. Data for the mlh1 rad18 strain (AID 175). The note with it: S. cerevisiae mlh1 rad18 strain growth inhibition, stronger effect = higher value. In short, it runs like this: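 A repair-deficient yeast strain is exposed to test compound, and growth is scored relative to vehicle-treated controls.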
[7] abbreviates: at 5.0 µM (retest, dose inferred, filed as 0.5).
The mark [8] stands for this setting: at 50.0 µM (retest, dose inferred, filed as 5.0).

As for `O=C1c2ccccc2C(=O)c2ncccc21`, the growth inhibition is 14% in assay [1] (setting [7]); 91% (active) in assay [1] (setting [8]); 96.3% (active) in assay [1] (at 50.0 µM); 8% in assay [2] (setting [7]); 86% (active) in assay [2] (setting [8]); 94.4% (active) in assay [2] (at 50.0 µM). Besides, the growth inhibition in assay [3] (setting [7]) is 8%; in assay [3] (setting [8]), 89% (active); in assay [3] (at 50.0 µM), 93.3% (active); in assay [4] (setting [7]), -2%; in assay [4] (setting [8]), 85% (active); in assay [4] (at 50.0 µM), 86.5% (active). Also, the growth inhibition is 11% in assay [5] (setting [7]); 87% (active) in assay [5] (setting [8]); 91% (active) in assay [5] (at 50.0 µM); 37% in assay [6] (setting [7]); 95% (active) in assay [6] (setting [8]); 97.8% (active) in assay [6] (at 50.0 µM).
In the case of `CN(C)CCC(/C=C/c1ccccc1)=N\Nc1ccc(Cl)cc1`, the growth inhibition was 27% in assay [1] (setting [7]); 99% (active) in assay [1] (setting [8]); 99.2% (active) in assay [1] (at 50.0 µM); 17% in assay [2] (setting [7]); 99% (active) in assay [2] (setting [8]); 99% (active) in assay [2] (at 50.0 µM). Moreover, the growth inhibition in assay [3] (setting [7]) is 56%; in assay [3] (setting [8]), 100% (active); in assay [3] (at 50.0 µM), 99.1% (active); in assay [4] (setting [7]), 12%; in assay [4] (setting [8]), 99% (active); in assay [4] (at 50.0 µM) it was 99.2% (active). For the same compound, the growth inhibition in assay [5] (setting [7]) was 46%; in assay [5] (setting [8]), 99% (active); in assay [5] (at 50.0 µM), 99.3% (active); in assay [6] (setting [7]) it was 42%; in assay [6] (setting [8]), 99% (active); in assay [6] (at 50.0 µM) it was 85.3% (active).
Consider `CCCCCCCCCCC(O)CN1CCN(c2cccc(Cl)c2)CC1` (configuration not stated), for which the growth inhibition was 95% (active) in assay [1] (setting [7]); 98% (active) in assay [1] (setting [8]); 98.9% (active) in assay [1] (at 50.0 µM); 99% (active) in assay [2] (setting [7]); 99% (active) in assay [2] (setting [8]); 98.7% (active) in assay [2] (at 50.0 µM). In addition, the growth inhibition is 99% (active) in assay [3] (setting [7]); 99% (active) in assay [3] (setting [8]); 99.2% (active) in assay [3] (at 50.0 µM); 97% (active) in assay [4] (setting [7]); 98% (active) in assay [4] (setting [8]); 97.2% (active) in assay [4] (at 50.0 µM). In addition, the growth inhibition was 96% (active) in assay [5] (setting [7]); 99% (active) in assay [5] (setting [8]); 90.3% (active) in assay [5] (at 50.0 µM); 99% (active) in assay [6] (setting [7]); 99% (active) in assay [6] (setting [8]); 99.2% (active) in assay [6] (at 50.0 µM).
In the case of `Cc1ccc2c(c1)C1(SC(CC(=O)O)C(=O)N1c1ccc(Cl)cc1)C(=O)N2` (configuration not stated), the growth inhibition was 4% in assay [1] (setting [7]); 5% in assay [1] (setting [8]); 2.3% in assay [1] (at 50.0 µM); 0% in assay [2] (setting [7]); -1% in assay [2] (setting [8]); 12.3% in assay [2] (at 50.0 µM). The growth inhibition was 1% in assay [3] (setting [7]); -6% in assay [3] (setting [8]); -6.85% in assay [3] (at 50.0 µM); -1% in assay [4] (setting [7]); -4% in assay [4] (setting [8]); -4.2% in assay [4] (at 50.0 µM). The growth inhibition in assay [5] (setting [7]) was 1%; in assay [5] (setting [8]), 0%; in assay [5] (at 50.0 µM), -2.8%; in assay [6] (setting [7]), 0%; in assay [6] (setting [8]), -49%; in assay [6] (at 50.0 µM) it was 10.5%.
On to `N#CC(C#N)=C/C=C/c1c(Cl)cccc1Cl`, for which the growth inhibition in assay [1] (setting [7]) was 7%; in assay [1] (setting [8]) it was 41%; in assay [1] (at 50.0 µM), 71.2% (active); in assay [2] (setting [7]), 15%; in assay [2] (setting [8]), 58%; in assay [2] (at 50.0 µM), 46.9%. The growth inhibition is 11% in assay [3] (setting [7]); 78% (active) in assay [3] (setting [8]); 58.9% in assay [3] (at 50.0 µM); 29% in assay [4] (setting [7]); 68% in assay [4] (setting [8]); 76.8% (active) in assay [4] (at 50.0 µM). Further, the growth inhibition in assay [5] (setting [7]) is 25%; in assay [5] (setting [8]), 79% (active); in assay [5] (at 50.0 µM) it was 69.6%; in assay [6] (setting [7]), 8%; in assay [6] (setting [8]) it was 66%; in assay [6] (at 50.0 µM) it was 57.1%.
In the case of `O=C(O)C(O)C(O)C(O)C(O)CO.[Ag]` (configuration not stated), the growth inhibition is 99% (active) in assay [1] (setting [7]); 98% (active) in assay [1] (setting [8]); 99.2% (active) in assay [1] (at 50.0 µM); 99% (active) in assay [2] (setting [7]); 99% (active) in assay [2] (setting [8]); 99.3% (active) in assay [2] (at 50.0 µM). Besides, the growth inhibition in assay [3] (setting [7]) is 99% (active); in assay [3] (setting [8]), 99% (active); in assay [3] (at 50.0 µM) it was 99.5% (active); in assay [4] (setting [7]), 99% (active); in assay [4] (setting [8]), 98% (active); in assay [4] (at 50.0 µM), 99.3% (active). In addition, the growth inhibition in assay [5] (setting [7]) is 99% (active); in assay [5] (setting [8]), 98% (active); in assay [5] (at 50.0 µM) it was 99.3% (active); in assay [6] (setting [7]) it was 99% (active); in assay [6] (setting [8]), 98% (active); in assay [6] (at 50.0 µM) it was 99% (active).
In the case of `Clc1ccc(C2=NCON=C2c2ccc(Cl)cc2)cc1`, the growth inhibition in assay [1] (setting [7]) is 17%; in assay [1] (setting [8]), 97% (active); in assay [1] (at 50.0 µM), 87.9% (active); in assay [2] (setting [7]), 7%; in assay [2] (setting [8]), 99% (active); in assay [2] (at 50.0 µM), 90.5% (active). Further, the growth inhibition is 10% in assay [3] (setting [7]); 99% (active) in assay [3] (setting [8]); 91% (active) in assay [3] (at 50.0 µM); 9% in assay [4] (setting [7]); 98% (active) in assay [4] (setting [8]); 89.5% (active) in assay [4] (at 50.0 µM). Further, the growth inhibition is 20% in assay [5] (setting [7]); 99% (active) in assay [5] (setting [8]); 90.8% (active) in assay [5] (at 50.0 µM); 7% in assay [6] (setting [7]); 97% (active) in assay [6] (setting [8]); -18.7% in assay [6] (at 50.0 µM).
Take `O[C@H]1c2cccn2-c2ccccc2S[C@H]1c1ccccc1`: the growth inhibition is 12% in assay [1] (setting [7]); 99% (active) in assay [1] (setting [8]); 98.8% (active) in assay [1] (at 50.0 µM); -6% in assay [2] (setting [7]); 99% (active) in assay [2] (setting [8]); 98.8% (active) in assay [2] (at 50.0 µM). Also, the growth inhibition in assay [3] (setting [7]) is 3%; in assay [3] (setting [8]) it was 97% (active); in assay [3] (at 50.0 µM), 98.8% (active); in assay [4] (setting [7]), 6%; in assay [4] (setting [8]), 99% (active); in assay [4] (at 50.0 µM), 98.8% (active). Also, the growth inhibition was 10% in assay [5] (setting [7]); 98% (active) in assay [5] (setting [8]); 98.5% (active) in assay [5] (at 50.0 µM); -4% in assay [6] (setting [7]); 99% (active) in assay [6] (setting [8]); 99% (active) in assay [6] (at 50.0 µM).
`OC(CBr)c1c(Br)ccc2ccccc12` (configuration not stated): the growth inhibition is 3% in assay [1] (setting [7]); 65% in assay [1] (setting [8]); 53.6% in assay [1] (at 50.0 µM); -6% in assay [2] (setting [7]); 82% (active) in assay [2] (setting [8]); 5.75% in assay [2] (at 50.0 µM). Moreover, the growth inhibition in assay [3] (setting [7]) was 3%; in assay [3] (setting [8]), 77% (active); in assay [3] (at 50.0 µM), 48%; in assay [4] (setting [7]) it was -3%; in assay [4] (setting [8]) it was 65%; in assay [4] (at 50.0 µM) it was 32.9%. Further, the growth inhibition in assay [5] (setting [7]) is -1%; in assay [5] (setting [8]), 77% (active); in assay [5] (at 50.0 µM) it was 20.4%; in assay [6] (setting [7]), 20%; in assay [6] (setting [8]), 90% (active); in assay [6] (at 50.0 µM), 74.7% (active).
